DT40 TDP1 CPT: growth inhibition of DT40 Tdp1-/-;hTDP1 cells with camptothecin (screen for TDP1 inhibitors); chicken DT40 Tdp1-/-;hTDP1 cells + 20 nM CPT, ATP luminescence, 48 h; Potency, µM (highest dose often 46.2 µM), actives largely listed as inhibitors; hit rate 12% among 420,000; AID 686979; also: nearly all actives have a fitted effect of over 55% in size
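Cell growth measured by CellTiter-Glo luminescence after a minimum 48 h, 37 C compound exposure with 20 nM CPT in Tdp1-knockout DT40 cells stably expressing hTDP1, seeded 400/well; qHTS titration format.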
IL1B secr inh: inhibitors of inflammasome signaling (IL-1 beta secretion). AID 743279. THP-1 LPS/ATP IL-1B secretion, AlphaLISA, 16 h; hits give low values. hit rate 4.7% among 360,000. activity change, % at 57.5 µM; in the data active = activity change below about -50%; inconclusive = mostly about -30% to -49%
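Secreted IL-1B measured by AlphaLISA bead assay after 16 h compound exposure of THP-1 cells; compounds (final up to 57.5 uM) added 1 h before LPS (250 ng/mL) and ATP (1.25 mM) stimulation; lower signal means less secretion.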
TDP1 cell noCPT: qHTS for Inhibitors of human tyrosyl-DNA phosphodiesterase 1 (TDP1): qHTS in cells in absence of CPT; DT40 Tdp1-/- hTDP1 cells, no CPT, ATP luminescence, 48 h; Potency, µM (doses to about 46.2 µM), usual class: inhibitors; hit rate 15% among 420,000; AID 686978, 2013; also: nearly all actives have a fitted effect of over 55% in size
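Luminescent ATP content (CellTiter-Glo) served as the growth readout. Knockout chicken DT40 cells expressing human TDP1 were exposed to compounds without camptothecin for a minimum 48 hr at 37 °C.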
S-ASM inh: human S-ASM enzyme inhibition; Potency, µM (titrated, usually from 57.5 µM), actives largely listed as inhibitors; hit rate 0.006% among 340,000; placental ASM, HMU-PC fluorogenic substrate, 60 min; AID 504937; P17405
Target sequence (P17405 47-631 limits assumed): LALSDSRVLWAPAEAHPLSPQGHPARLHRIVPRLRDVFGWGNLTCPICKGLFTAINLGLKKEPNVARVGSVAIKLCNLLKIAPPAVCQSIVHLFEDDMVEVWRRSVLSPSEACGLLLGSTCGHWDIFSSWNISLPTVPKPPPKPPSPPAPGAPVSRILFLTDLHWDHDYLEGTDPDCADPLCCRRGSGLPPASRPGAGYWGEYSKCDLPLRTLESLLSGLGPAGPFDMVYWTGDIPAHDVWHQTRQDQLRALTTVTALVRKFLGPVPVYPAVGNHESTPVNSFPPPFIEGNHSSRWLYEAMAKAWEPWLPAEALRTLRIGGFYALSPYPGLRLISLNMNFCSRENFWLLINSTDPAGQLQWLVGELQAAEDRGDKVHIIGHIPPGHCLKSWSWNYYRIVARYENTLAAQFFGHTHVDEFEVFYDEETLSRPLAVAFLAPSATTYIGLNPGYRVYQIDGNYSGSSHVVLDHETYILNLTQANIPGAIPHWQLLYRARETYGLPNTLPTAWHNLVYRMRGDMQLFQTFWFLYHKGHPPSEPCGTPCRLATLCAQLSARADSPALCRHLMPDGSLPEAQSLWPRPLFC
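Fluorogenic HMU-PC substrate (9 uM final) is turned over by placental ASM in 60 min at 37 C after a 10 min compound preincubation. Reaction ended by alkaline stop (pH 10), with fluorescence read at 386/447 nm.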
TGFb SMAD3 inh: blocks TGF-b signaling; HepG2 CAGA-GFP TGF-b/SMAD3 reporter, GFP fluorescence, 18 h; TGF-beta stimulated, 500 pg/mL final; Potency, µM (series often up to 46.1 µM), actives largely listed as inhibitors; hit rate 1.2% among 410,000; AID 588855; also: nearly all actives have a fitted effect of over 65% in size
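Read-out: total well GFP (ex488/em500-530) summed from mean per-cell fluorescence. Cells: HEPG2 CAGA-GFP, 1% FBS DMEM, 18 h at 37 degrees C with 500 pg/mL final TGF-beta. Unstimulated wells served as the full-inhibition control; stimulated DMSO wells = 0%.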
HepG2 tox: counter-screen for TGF-b inhibitors: cytotoxicity in HepG2 cells; HepG2 CAGA-GFP viability, ATP luminescence, 18 h; Potency, µM (top dose mostly 46.1 µM), most hits filed as cytotoxic; hit rate 0.76% among 410,000; AID 588856
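HepG2 CAGA-GFP cells (1000/well, DMEM with 1% FBS) received compound, then TGF-beta at 500 pg/mL final, and were incubated 18 hours at 37 degrees C. Viability was read by CellTiter-Glo luminescence. Media-only wells were set as complete cell-killing and DMSO as no toxicity.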
Hits are given with their value; - = inactive; ? = inconclusive; . = no result shown. This is a sample that favours compounds with a hit; in the whole collection about 19% have one here. Unless noted, calls follow the shape of the dose curve; as a rule, active = well fitted curve in the direction sought with a large enough effect; inconclusive = small, poorly fitted or top-dose-only effect, or another doubt; inactive = no such curve, though single readings can be large; an effect the other way counts as inactive or inconclusive.

SMILES | DT40 TDP1 CPT | IL1B secr inh | TDP1 cell noCPT | S-ASM inh | TGFb SMAD3 inh | HepG2 tox
COCCn1c(C)nnc1SCC(=O)Nc1ccccc1[N+](=O)[O-] | - | - | - | - | - | -
CCOC(=O)C1(Cc2ccccc2)CCCN(C2CCCC2)C1 (stereo unspecified) | - | - | - | - | - | -
CCOC(=O)c1c(C)oc2nc(C)nc(NCc3cccc(OC)c3)c12 | 16.4µM | . | ? | . | - | -
C[C@@H]1CN([C@@H](C)CO)C(=O)CCCn2nncc2CO[C@H]1CN(C)Cc1cccnc1 | - | - | - | . | - | -
Cc1nc2c(C(=O)N(C)Cc3ccccc3)c[nH]n2c(=O)c1Cc1ccc(Cl)cc1 | 18µM | . | ? | . | ? | -
CCCCNc1ccc(C(CC(N)=O)NC(=O)c2cc(C)cc(C)c2)cc1[N+](=O)[O-] (stereo unspecified) | - | - | - | - | - | -
NC(=O)c1sc(=S)n(-c2ccc(Br)cc2)c1N | - | - | - | - | 11.2µM | -
CCCC(=O)C1=C(O)C(C(=O)OC)C(C)(C)CC1=Nc1ccc(Br)cc1 (stereo unspecified) | ? | - | 23µM | - | - | -
COc1ccc(N2COC3c4cccc5cccc(c45)C32)cc1 (stereo unspecified) | 5.8µM | - | 8.2µM | - | - | -
Cc1ccc(/C=N/NC(=O)CNC(=O)COc2ccccc2)cc1 | - | - | - | - | - | -
COc1cc(NC(=O)CN2CCN(CC(=O)Nc3ccccc3OC)CC2)cc(OC)c1 | 16.4µM | - | ? | - | - | -
COc1ccc(CNCc2ccc([N+](=O)[O-])cc2)cc1OC | - | - | - | - | - | -
CCN1CCCC1CNC(=O)C1CCN(Cc2nc(-c3cccc(Br)c3)oc2C)CC1 (stereo unspecified) | 5.8µM | -83.1 | 2.91µM | - | - | -
O=C(CSc1ncccc1C(=O)Oc1ccccc1Cl)Nc1ccccc1Cl | ? | . | ? | . | - | -
CC(=O)c1ccc(NC(=S)NCCc2cccc(Cl)c2)cc1 | ? | - | ? | - | ? | -
CCOC(=O)C1(CC2CCCCO2)CCN(Cc2nc3ccccc3nc2C)CC1 (stereo unspecified) | ? | - | ? | - | - | -
COc1ccc(C(=O)N2CCC(C(=O)Nc3ccc(OC)c(OC)c3)CC2)cc1 | - | - | - | - | - | -
Cn1c(=O)n(C)c2cc([N+](=O)[O-])c(N3CCN(C(=O)c4ccc(F)cc4)CC3)cc21 | 18µM | - | ? | - | - | -
CCN(CC)c1nc(-c2ccccc2)ncc1S(=O)(=O)c1ccc(C)cc1 | ? | - | 16.4µM | - | ? | -
O=C(NC(=S)Nc1ccccn1)c1ccc(-c2ccccc2)cc1 | 20.6µM | - | 18.4µM | - | ? | -
CCN(CC(=O)NCc1cccs1)C(=O)/C=C/c1ccc(Cl)c(Cl)c1 | - | - | ? | - | - | -
COc1ccc(C(=O)c2cnc3ccc(C)cc3c2S(=O)(=O)c2ccccc2)cc1 | 16µM | . | 18µM | . | - | -
CCCCc1nc2ccccc2n2c(-c3ccc(C)cc3)c3c(=O)n(C)c(=O)n(C)c3c12 | ? | . | 12µM | . | - | -
COc1cccc(-c2cc(C(=O)Nc3c(C)nn(Cc4ccccc4)c3C)no2)c1 | ? | - | 18µM | - | - | -
C[N+]1(CC(=O)c2ccc3c(c2)CCCC3)CCOCC1 | - | . | - | . | - | -
SMILES | DT40 TDP1 CPT | IL1B secr inh | TDP1 cell noCPT | S-ASM inh | TGFb SMAD3 inh | HepG2 tox
COc1ccc(-n2cc3ccc([N+](=O)[O-])cc3n2)cc1 | ? | - | 29.1µM | - | - | -
COc1cc2c(cc1Cl)/C(=C\CCN(C)C)c1ccccc1S2 | 18µM | -103 | ? | - | ? | -
COc1ccc(OC)c(CNC(=O)CCCn2nc(C)c3c(C)n(-c4ccc(C)cc4)nc3c2=O)c1 | 23.1µM | . | 20.6µM | . | ? | -
Cc1ccc(/C=N/Nc2ccc3ccccc3n2)o1 | 2.3µM | -107 | 4.1µM | - | - | -
CSc1ccccc1OCc1cc(C(=O)N2CCc3c(Cl)cccc3C2)no1 | 23.1µM | ? | ? | - | ? | -
CCCN(CCC)C(=O)c1cn(C)c2ccc(S(=O)(=O)N3CCCC3)cc2c1=O | - | - | - | - | - | -
OCc1ccccc1OCCCOc1cccc2cccnc12 | - | - | - | - | - | -
Cc1ccc(CSc2nc3ccc(NC(=O)COc4ccccc4)cc3s2)cc1 | 15µM | . | ? | . | - | -
CCOc1ccc(NC(=O)Cn2cnc3nc4c(cc3c2=O)CCCC4)cc1 | ? | . | - | . | - | -
Cc1cccc(N2CCN(S(=O)(=O)c3ccc4c(c3)CCCN4C(=O)C3CCC3)CC2)c1C | ? | - | 16µM | - | - | -
CCOC(=O)c1[nH]nc(-c2c(O)cc(C)cc2O)c1-c1csc(C)n1 | - | - | - | - | - | -
Cc1ccc(NS(=O)(=O)c2ccc(C)c(C(=O)Nc3ccc(S(=O)(=O)Nc4onc(C)c4C)cc3)c2)cc1 | - | - | - | - | - | -
CCc1ccccc1NC(=O)Cn1nnc(C(=O)Nc2ccc(C)c(F)c2)c1N | - | . | - | . | ? | -
NC(=O)[C@H]1CC2(CC(c3cccc(NC(=O)COc4ccc(Cl)cc4)c3)=NO2)CN1C(=O)Cc1ccc([N+](=O)[O-])cc1 (stereo partly specified) | 13µM | ? | 16µM | - | ? | -
O=C(NCc1ccccc1Cl)c1cccc(OC2CCN(C(=O)C3CC3)CC2)c1 | 16µM | - | ? | - | - | -
CC(C)c1ccc(NC2CCCN(C(=O)CC3CCCC3)C2)cc1 (stereo unspecified) | 20.6µM | - | 10.3µM | - | ? | -
COC(=O)c1c(C)nn(-c2ccc(F)c(Cl)c2)c1-c1cc(C)on1 | 12µM | - | 5.2µM | - | - | -
CCCN1CCN(c2cc3c(cc2F)c(=O)c(S(=O)(=O)c2ccc(Cl)cc2)cn3C)CC1 | ? | . | 23µM | . | - | -
CCOc1ccc(S(=O)(=O)N2CCCCC2)cc1NC(=O)CCNC(=O)c1ccco1 | - | - | - | - | - | -
Cc1ccc(S(=O)(=O)Oc2ccccc2/C=N/NC(=O)c2nn(C)cc2[N+](=O)[O-])cc1 | ? | ? | 16µM | - | ? | -
N#Cc1nc(Cc2ccccc2)oc1N1CCN(c2ccccc2)CC1 | 10.3µM | ? | ? | - | - | -
O=C(COC(=O)c1ccc2ncsc2c1)NCc1ccccc1Cl | - | - | - | - | - | -
CCCOC(=O)c1c(-c2ccccc2)nc(CC)c(C(=O)SCC)c1CCC | ? | - | 16.4µM | - | - | -
Cc1cc(Cl)ccc1OC(C)C(=O)N1CCCN(C(=O)C(C)Oc2ccc(Cl)cc2C)CC1 (stereo unspecified) | 21µM | -65 | 21µM | - | ? | -

High-throughput results deposited in PubChem BioAssay by National Center for Advancing Translational Sciences (NCATS).
